Hits are enriched below; roughly 9% of the tested compounds scored in any of these assays.
IMPase Li inh – membrane-permeable IMPase blocker, potentiated with lithium; CHO-M1 cells, IP1 TR-FRET (IP-One), carbachol + lithium; Potency, µM (series often up to 59.4 µM), for inactives: top-dose activity, negative = IMPase inhibition, usual class: inhibitors; 210,000 tested, 0.35% active; AID 1457; active = well fitted curve in the direction sought with a large enough effect; inconclusive = small, poorly fitted or top-dose-only effect, or another doubt; inactive = no such curve, though single readings can be large; an effect the other way counts as inactive or inconclusive;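 also: IP1 builds up when IMPase is blocked and the TR-FRET signal falls; plate controls were basal vehicle for no effect and high inhibitor control for full effect; nearly all actives have a fitted effect of over 50% in size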
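Readout is a homogeneous TR-FRET IP1 immunoassay (Ex 320, Em 665 and 620), where raised cytosolic IP1 lowers signal. Cells were CHO-M1 treated 30 min at 37C with test compounds plus a little lithium; AC50 values came from Hill-equation fitting.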
ALDH1A1 block – inhibitors of human aldehyde dehydrogenase 1A1 | Purified ALDH1A1, NADH fluorescence, propionaldehyde substrate | P00352 | Potency, µM (titrated, usually from 75.3 µM), for the others: at the top dose activity, negative = inhibition, actives largely listed as inhibitors | 220,000 tested, 7.3% active;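 also: plate controls were no enzyme wells and a reference inhibitor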
HPGD inh – blocks human HPGD enzyme activity; P15428; purified HPGD, NADH fluorescence kinetic, PGE2 substrate; Potency, µM, inactives show top-dose activity change, negative = inhibition, hits mostly inhibitors; 150,000 tested, 4.3% active
Target sequence (P15428 whole entry, looked up): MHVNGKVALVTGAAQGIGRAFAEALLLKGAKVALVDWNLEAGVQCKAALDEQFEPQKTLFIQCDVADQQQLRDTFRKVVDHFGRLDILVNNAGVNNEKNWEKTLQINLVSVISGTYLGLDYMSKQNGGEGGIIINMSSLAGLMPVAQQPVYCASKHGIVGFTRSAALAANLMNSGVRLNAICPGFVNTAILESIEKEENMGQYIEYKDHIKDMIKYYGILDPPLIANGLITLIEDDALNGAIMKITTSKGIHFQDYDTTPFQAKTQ
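20 nM HPGD preincubated 15 min at room temperature with compound in 50 mM Tris-HCl pH 8, 0.01% Tween 20. Started with 1 mM NAD+ and 30 uM prostaglandin E2; NADH fluorescence (360/450 nm) read 5 times over 30-s intervals, last minus first.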
LMNA splice mod – changes lamin A minigene splicing in HeLa cells | HeLa LMNA splicing GFP/RFP minigene ratio, 48 h | 200,000 tested, 0.01% active | AID 1487 | Potency, µM (doses to about 46.1 µM), without a hit: at the highest dose ratio change, negative = inhibition, usual class: inhibitors; active = well fitted inhibition curve with a large enough effect in the signal ratio, with a control signal flat, not every such curve was filed as active; inconclusive = small, poorly fitted or top-dose-only effect, or effect the other way, or a change in a side signal; the % refers to the signal ratio
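S3 HeLa stable clones carrying a lamin A-EGFP splicing minigene plus DsRed2 were seeded at 600 cells/well in Opti-MEM with 2% FBS, pin-dosed and incubated 48 h at 37°C. Acumen cytometry (488 nm) gave the GFP/RFP total-intensity ratio.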
Luc counter – blocks Kinase-Glo luciferase, a counter-screen artifact; Q27757; Kinase-Glo luciferase, ATP luminescence, 8 min; Potency, µM (doses to about 38.3 µM), without a hit: top-dose activity change, negative = inhibition, most hits filed as inhibitors; 200,000 tested, 0.28% active; active = well fitted curve in the direction sought with a large enough effect; inconclusive = small, poorly fitted or top-dose-only effect, or another doubt; inactive = no such curve, though single readings can be large; an effect the other way counts as inactive or inconclusive; also: nearly all actives have a fitted effect of over 60% in size
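Inhibition of Kinase-Glo luciferase light generation was assessed at 10 uM ATP in pH 7.2 imidazole buffer, with luminescence measured after eight minutes at ambient temperature.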
Numbers without * were called inactive; ? = inconclusive; nt = not tested or not shown; [ ] = dose if it differs, or a comment. Unless noted, calls follow the shape of the dose curve; as a rule, active = well fitted inhibition curve with a large enough effect (not every such curve was filed as active); inconclusive = small, poorly fitted or top-dose-only effect, or another doubt; inactive = no such curve, though single readings can be large or run the other way. Unless noted, % is scaled to controls: 0 for no effect and ±100 for the full control effect; potency is read from the fitted curve at half-maximal effect.

SMILES	IMPase Li inh	ALDH1A1 block	HPGD inh	LMNA splice mod	Luc counter
COc1cc(/C=C/c2sc3ccccc3[n+]2CCCS(=O)(=O)[O-])ccc1O	36.7%	?	nt	nt	8.91µM*
CC(NC(=O)c1ccc(Br)s1)C1CCCO1 (stereo not given)	45.9%[38.3 µM]	?	31.6µM*	0.9%	-5.2%
COc1cc(-c2nnc3sc(C4CCCCC4)nn23)cc(OC)c1OC	25.0%[38.3 µM]	?	?	-9.1%	1.3%
Cc1nn(Cc2ccccc2)c(C)c1/C=N/NC(=O)c1cccnc1	-11.7%	-6.2%	31.6µM*	-12.8%	-4.4%
COC(=O)C1=C(SC)N(c2ccccc2)C(c2ccccc2)CC1=O (stereo not given)	-1.5%	-10.6%	-10.0%	7.3%	2.2%
Nc1ccc2nc(-c3ccccc3)sc2c1	11.2µM*	?	?	?	7.94µM*
CC(=O)N1CCN(C(=O)CSc2nc3c(cnn3-c3ccccc3)c(=O)[nH]2)CC1	-3.4%[38.3 µM]	25.1µM*	?	-0.5%	-3.1%
O=C(CN(c1ccccc1)S(=O)(=O)c1ccccc1)NCCSCc1ccco1	-1.4%[38.3 µM]	10µM*	-8.5%	10.6%	-0.1%
O=C(COC(=O)/C=C/c1ccc(Br)o1)NCCCN1CCCC1=O	7.6%	?	nt	-6.1%[46 µM]	2.9%
CCN(CC)COC(=S)S	4.1%	2.82µM*	3.16µM*	nt	-2.7%[7.66 µM]
CCN1/C(=C2\OC(=S)N(C)C2=O)Sc2ccccc21	11.2µM*	-18.3%	-21.2%	-7.3%	-8.3%
Cc1cc(NS(=O)(=O)c2ccc(N)cc2)nc(C)n1	nt	nt	nt	-14.7%	nt
COc1cc(O)c(C(=O)c2ccccc2)cc1O	15.7%	-12.3%	4.47µM*	?	-0.3%
CCCCOc1ccc(-c2cn3ccccc3n2)cc1[N+](=O)[O-]	8.9%	10µM*	-11.4%	?	?
Clc1ccc(Cn2ncc3c(NCc4ccco4)ncnc32)c(Cl)c1	28.9%[38.3 µM]	?	28.2µM*	-28.0%	1.9%
CCOc1ccc(-c2cn3ccccc3n2)cc1[N+](=O)[O-]	-0.1%	?	-7.4%	-6.8%	-10.9%
NC(=O)c1ccc(N2CCN(c3ccc(O)cc3)CC2)c([N+](=O)[O-])c1	4.7%	15.8µM*	nt	?	-1.6%
O=C1N=C(N2CCN(c3ccccc3)CC2)S/C1=C\c1cn[nH]c1-c1ccccc1	12.6%	4.9%	?	-6.8%	-1.7%
COc1nccnc1NS(=O)(=O)c1ccc(NC(=S)NC(=O)c2ccccc2)cc1	1.0%	-15.3%	-13.9%	-15.4%	-28.4%
COc1ccc2cc(CN(Cc3ccco3)C(c3nnnn3C3CCCCC3)C(C)C)c(=O)[nH]c2c1 (stereo not given)	18.9%[38.3 µM]	15.8µM*	-15.9%	10.9%	1.4%
CCCCn1c(=O)n(CC(O)c2ccccc2)c(=O)c2c1ncn2C1CCCC1 (stereo not given)	24.6%[38.3 µM]	10µM*	-0.2%	0.0%	5.2%
Cc1ccc([N+](=O)[O-])cc1N/C=C/C(=O)c1ccco1	14.2%[38.3 µM]	22.4µM*	-24.4%	?	-1.4%
CC(=O)c1ccccc1OC(=O)COc1ccc(Cl)cc1C	2.1%	-4.5%	nt	nt	0.9%
O=C(NC(=S)Nc1ccc(F)cc1)c1ccc2c(c1)OCCO2	9.8%	12.6µM*	nt	nt	-4.2%
Cc1cc(C)c[n+](-c2[nH]c(=O)sc2/C=N/N=C(\N)[S-])c1	5.0%	?	nt	-12.9%[46 µM]	-2.0%
CCOc1ccc(CO/N=C/c2c(C)[nH]c(=O)[nH]c2=O)cc1	-3.3%	-8.2%	nt	nt	-3.4%
Cc1ccc(Cn2c(O)c(N=NC(=S)Nc3ccccc3F)c3cc(S(=O)(=O)N4CCOCC4)ccc32)cc1	-4.8%	?	nt	12.8%[46 µM]	0.0%
O=C(NC(NC(=S)Nc1ccc(Cl)c(Cl)c1)C(Cl)(Cl)Cl)c1ccco1 (stereo not given)	9.9%[38.3 µM]	7.08µM*	-23.6%	1.3%	-2.5%

Compound activity from PubChem BioAssay.
